Source: PubChem BioAssay (NCI)
The panel holds about 83,000 compounds, 20% with a hit somewhere; the sample as a whole holds those more often.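 Each cell line was grown in a 96-well plate and treated with one concentration of compound for 48 hours. Values below 10 were considered active.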 Active and inactive are the calls of the source.

Tests used:
Assay in all cases: NCI-60 one-dose screen, 48 h (100 = growth as untreated, 0 = no growth, -100 = all killed)
[1] = tested on: NCI-H23 lung; conditions: 10 µM unless noted
[2] = tested on: NCI-H226 lung; conditions: 10 µM unless noted
[3] = tested on: NCI-H322M lung; conditions: 10 µM unless noted
[4] = tested on: HOP-62 NSCLC; conditions: 10 µM unless noted
[5] = tested on: NCI-H460 lung; conditions: 10 µM unless noted
[6] = tested on: HOP-92 NSCLC; conditions: 10 µM unless noted
[7] = tested on: NCI-H522 lung; conditions: 10 µM
[8] = tested on: 786-0 renal; conditions: 10 µM unless noted
[9] = tested on: COLO 205 colon; conditions: 10 µM unless noted
[10] = tested on: K-562 leukemia; conditions: 10 µM unless noted
[11] = tested on: MALME-3M melanoma; conditions: 10 µM unless noted
[12] = tested on: MDA-MB-231 breast; conditions: 10 µM unless noted
[13] = tested on: SF-268 CNS; conditions: 10 µM unless noted
[14] = tested on: SF-295 CNS; conditions: 10 µM unless noted
[15] = tested on: SF-539 CNS; conditions: 10 µM unless noted
[16] = tested on: UACC-257 melanoma; conditions: 10 µM unless noted
[17] = tested on: M14 melanoma; conditions: 10 µM unless noted
[18] = tested on: DU-145 prostate; conditions: 10 µM unless noted
[19] = tested on: A549/ATCC NSCLC; conditions: 10 µM unless noted
[20] = tested on: RXF 393 renal; conditions: 10 µM unless noted

Measured: growth

COc1ccc(CNC(=O)c2c(C)n([O-])c3ccc(OC)cc3[n+]2=O)cc1
active: [6] -1.17% | [7] -2.57%
inactive: [1] 98.2% | [2] 110% | [3] 89.7% | [4] 105% | [5] 118% | [8] 96% | [9] 108% | [10] 90.8% | [11] 98.6% | [12] 111% | [13] 103% | [14] 239% | [15] 118% | [16] 109% | [17] 107%

COc1ccc(Cl)cc1Nc1nc(C(F)(F)F)ccc1C(=O)N/N=C/c1c(Cl)cccc1Cl
inactive: [1] 74.1% | [2] 59.6% | [3] 44.7% | [4] 58.5% | [5] 41.6% | [6] 70.9% | [7] 39.2% | [8] 43.7% | [9] 35.9% | [10] 33.8% | [11] 69.3% | [12] 46.3% | [13] 65% | [14] 13.8% | [15] 20.6% | [16] 60.9% | [17] 71.3%

O=C(NC1CCS(=O)(=O)C1)c1ccc(C(=O)c2ccccc2)cc1 (stereo not given)
inactive: [1] 98.9% | [2] 94.5% | [3] 128% | [4] 101% | [5] 104% | [6] 101% | [7] 90.9% | [8] 101% | [9] 102% | [18] 128% | [10] 108% | [11] 108% | [12] 124% | [13] 118% | [14] 99.6% | [15] 103% | [16] 82.7% | [17] 98.6%

C=C(CN1CCc2c([nH]c3ccccc23)C1)c1ccc(C(=O)Nc2ccon2)cc1
inactive: [1] 85.9% | [2] 92.7% | [3] 125% | [4] 88.2% | [5] 101% | [6] 31.5% | [8] 96% | [9] 83.6% | [10] 44.2% | [11] 129% | [12] 78.6% | [13] 97.1% | [14] 114% | [15] 90% | [16] 97.3% | [17] 95.6%
active: [7] -15%

CC1Cc2ccccc2N1C(=O)c1ccc(C(=O)c2ccccc2)cc1 (stereo not given)
inactive: [1] 98.3% | [2] 78.1% | [3] 91.2% | [4] 80.5% | [5] 99.3% | [6] 92% | [7] 77.3% | [8] 86.7% | [9] 97.1% | [18] 79.7% | [10] 85.6% | [11] 73% | [12] 91.3% | [13] 92.1% | [14] 84% | [15] 96.3% | [16] 30.1% | [17] 83.5%

C1CCC(C(CC2CCCCN2)C2CCCCC2)CC1 (stereo not given)
inactive: [2] 28% | [3] 49.8% | [18] 14% | [13] 49.9%
active: [1] 9.26% | [4] -81.6% | [5] -84.3% | [6] -2.64% | [7] -16.8% | [8] -86.7% | [9] -63.6% | [10] -64.9% | [11] -73.2% | [12] 1.11% | [14] -62.9% | [15] -35.9% | [17] -88.2%

Nc1ccc(Oc2c(F)c(F)c(Oc3ccc(N)cc3)c(F)c2F)cc1
active: [3] -4.94% | [16] 9.12%
inactive: [1] 96.5% | [2] 104% | [4] 101% | [5] 112% | [6] 80.5% | [7] 90.4% | [8] 106% | [9] 108% | [18] 107% | [10] 93.3% | [11] 87.1% | [12] 109% | [13] 97.9% | [14] 103% | [15] 111% | [17] 99.1%

COc1ccc(C(=O)COc2ccc(/C=C3\Oc4ccc5ccccc5c4C3=O)cc2)cc1
inactive: [1] 90.7% | [2] 107% | [3] 100% | [4] 104% | [5] 110% | [6] 94.9% | [7] 64% | [8] 106% | [9] 121% | [10] 83% | [11] 85.5% | [12] 97% | [13] 104% | [14] 102% | [15] 72.5% | [16] 98.3% | [17] 99.5%

Cc1cc(Cl)ccc1Nc1nc(C(F)(F)F)ccc1C(=O)N/N=C/c1ccc(Cl)cc1
inactive: [13] 10.4% | [16] 16.6%
active: [1] 5.4% | [2] 7.79% | [3] -1.86% | [4] -61.2% | [5] -5.33% | [6] -24.1% | [7] -17.6% | [8] -45% | [9] -18.7% | [10] 5.71% | [11] -0.888% | [12] -22.5% | [14] -41.8% | [15] 0.0279% | [17] 0.962%

NS(=O)(=O)N(c1cc(C(F)(F)F)cc(C(F)(F)F)c1)C1CCN(Cc2ccc(C(F)(F)F)cc2)CC1
inactive: [2] 78.1% | [3] 45.1% | [4] 30.2% | [8] 42.3% | [10] 21% | [11] 71.2% | [12] 19.1% | [13] 38.5% | [14] 49.8%
active: [1] 9.79% | [5] 5.71% | [6] 7.48% | [7] -23.3% | [9] -59.8% | [18] 8.8% | [15] 0.806% | [17] -0.587%

COc1ccc(/C=C/C(=O)c2cccc(NS(C)(=O)=O)c2)cc1
inactive: [1] 69.6% | [2] 85.7% | [3] 92.2% | [4] 90.2% | [5] 96.4% | [6] 60.5% | [7] 66.5% | [8] 75.7% | [9] 102% | [18] 42.6% | [11] 112% | [12] 80.5% | [13] 82% | [14] 92.1% | [15] 94.7% | [17] 97.3%

Cc1ccc(-c2cc(-c3ccccc3)n(-c3ccccc3)n2)cc1
active: [4] -2.85%
inactive: [1] 95.9% | [2] 97.9% | [3] 97.3% | [5] 104% | [6] 108% | [7] 79% | [8] 92.9% | [9] 112% | [10] 81.2% | [11] 87.6% | [12] 112% | [13] 98.3% | [14] 156% | [15] 115% | [16] 98.1% | [17] 110%

O=C(C(=O)N1CCOCC1)c1cn(CCCn2cc(C(=O)C(=O)N3CCOCC3)c3ccccc32)c2ccccc12
inactive: [1] 113% | [2] 102% | [3] 103% | [4] 103% | [5] 129% | [6] 78.8% | [19] 104% | [8] 104% | [9] 105% | [18] 115% | [10] 111% | [11] 99.8% | [12] 93.4% | [20] 119% | [13] 105% | [14] 106% | [15] 102% | [16] 107% | [17] 101%

COC(=O)c1cc2oc(/C=N\NC(=O)c3cc4oc(C)c(C)c4[nH]3)cc2[nH]1
active: [6] -34.1%
inactive: [1] 104% | [2] 117% | [3] 106% | [4] 110% | [5] 111% | [19] 112% | [8] 107% | [9] 94% | [18] 147% | [10] 84.1% | [11] 82.5% | [12] 107% | [20] 101% | [13] 106% | [14] 84.2% | [15] 101% | [16] 114%

Cc1ccc2nc(SCC(=O)Nc3ccc(-c4nc5ccccc5s4)c(Cl)c3)[nH]c2c1
inactive: [1] 109% | [2] 98.7% | [3] 101% | [4] 114% | [5] 116% | [6] 98% | [19] 98.3% | [8] 98.1% | [9] 107% | [18] 132% | [10] 109% | [11] 131% | [12] 113% | [20] 98.6% | [13] 105% | [14] 106% | [15] 109% | [16] 96.9% | [17] 111%

N#Cc1ccccc1C#Cc1ccccc1C#Cc1ccc(OCCCCCCOc2ccc(C#Cc3ccccc3C#Cc3ccccc3C#N)cc2)cc1
inactive: [1] 99.4% | [2] 102% | [3] 105% | [4] 103% | [5] 116% | [6] 91.6% | [19] 94% | [8] 98.4% | [9] 119% | [18] 111% | [10] 96.7% | [11] 102% | [12] 88.5% | [20] 97.7% | [13] 115% | [14] 106% | [15] 97.6% | [16] 103% | [17] 85.8%

COc1cnc2c(c1)C(=O)c1c-2n(CCCN2CCOCC2)c(=O)c2cc(F)ccc12
inactive: [10] 12.4% | [12] 40.6%
active: [1] -15% | [2] -64.5% | [3] 8.18% | [4] -23% | [5] -32.9% | [6] -13.5% | [19] -29.2% | [8] -60.1% | [9] -8.99% | [18] 3.8% | [11] -31.8% | [20] -30.1% | [13] 3.55% | [14] -21.1% | [15] -61.4% | [16] -10.6% | [17] 0.95%
